# From PubChem BioAssay AID504832 (National Center for Advancing Translational Sciences (NCATS), 2011)
# The whole screen tested about 310,000 compounds, of which about 18,000 (5.8%) were called active. Not shown: some 22% with an inconclusive outcome. The entries come from a sample that favours actives as a whole. Unmarked numbers belong to inactive results. Calls follow the shape of the dose curve; as a rule, active = well fitted inhibition curve with a large enough effect; inconclusive = small, poorly fitted or top-dose-only effect, or another doubt; inactive = no such curve, though single readings can be large or run the other way.
# Assay: Primary qHTS for delayed death inhibitors of the malarial parasite plastid, 48 hour incubation
# Details: P. falciparum luciferase growth in erythrocytes; series mostly up to 28.7 µM; activity change, negative = inhibition: at the top concentration
# Summary of the method: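 First compound was added to culture medium, then infected red cells at 0.1% parasitemia and 2% hematocrit (final). After incubation at 37 C under 5% CO2, luciferase detection reagent was dispensed and light output recorded.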
# % is scaled to controls: 0 for no effect and ±100 for the full control effect; potency is read from the fitted curve at half-maximal effect.
SMILES,"activity change, negative = inhibition",Potency
COc1cc(SC#N)ccc1N=Cc1c(C)[nH]n(-c2ccc(C)cc2)c1=O,–,13.1 µM (active)
Cc1cccc(C(=O)NCC(=O)OCC(=O)N(C)CC(=O)Nc2ccccc2Cl)c1,-14.3%,–
CCCn1c(N)c(N(CCOC)C(=O)C2CCCC2)c(=O)[nH]c1=O,-0.556%,–
CCC(=O)Nc1ccc(C(=O)NNC(=O)c2ccc(Cl)cc2)cc1,0%,–
O=C(CCl)Nc1cccc(CP(=O)(c2ccccc2)c2ccccc2)c1,–,10.4 µM (active)
Cc1ccc(CNS(=O)(=O)CCNC(=O)c2ccccc2)cc1,1.42%,–
Cc1noc(C)c1CSCC(=O)Nc1ccc(Br)cc1Cl,14.8%,–
COc1cc2ccccc2cc1C(=O)Nc1ccncc1,35.6%,–
COc1ccc(N(C(=O)c2cccnc2)S(=O)(=O)c2ccc(OC)c(OC)c2)cc1,8.24%,–
O=C(COC(=O)c1cccc(Cl)c1)NC1CCCCCCC1,-11.6%,–
COc1cccc(C(C(=O)NC2CCCC2)N(C(=O)c2ccco2)c2cccc(C(C)=O)c2)c1OC (configuration not stated),–,1.85 µM (active)
O=C(Nc1nnc(-c2ccc(F)cc2)s1)c1c(F)cccc1Cl,10.8%,–
COc1cccc(-n2cc3c(c2-c2ccccc2)c(=O)n(C)c(=O)n3C)c1,–,5.22 µM (active)
O=c1[nH]c(N2CCOCC2)nc2ccccc12,1.63%,–
Cc1ccccc1-c1cc(C(=O)NCC2CC2)n(CC2CC(c3cccnc3)=NO2)n1 (configuration not stated),-6.01%,–
Cc1cccc(CCNS(=O)(=O)c2ccc3c(c2)NC(=O)CO3)c1,12.1%,–
COc1cc(/C=N\NC(=O)CNC(=O)c2cccc([N+](=O)[O-])c2)ccc1O,17.5%,–
COCCNc1ccc(-c2n[nH]c(=O)c3ccccc23)cc1[N+](=O)[O-],–,4.65 µM (active)
COc1ccc(/C=C/C(=O)c2cc(Br)ccc(=O)c2O)cc1,–,13.1 µM (active)
CCNC(=O)N1CCCC(C(=O)c2ccc(-c3ccccc3)cc2)C1 (configuration not stated),-11.1%,–
CC(=O)c1ccc(NC(=S)N(Cc2ccccc2)C(C)C2CC2)cc1 (configuration not stated),–,13.1 µM (active)
O=C1CC[C@H](O)CCN1[C@H](CSc1ccc(Br)cc1)Cc1ccccc1,-4.11%,–
COc1cc(-c2noc(C3CCCN(S(=O)(=O)c4cccc(Cl)c4)C3)n2)cc(OC)c1OC (configuration not stated),–,13.1 µM (active)
Cc1ccc(S(=O)(=O)NC2CCCCCC2)cc1C(N)=O,23.5%,–
COc1ccc(C(=O)OCC(=O)NCCCc2ccccc2)cc1OC,7.29%,–
CC(=O)N1CC(=O)N(CC(=O)Nc2ccc(Br)cc2)C1=S,12.7%,–

SMILES,"activity change, negative = inhibition",Potency
COc1cccc(/C=C/C(=O)OCC(=O)N2CCCc3ccccc32)c1,15%,–
COC(=O)c1cccc(N(C(=O)CNC(=O)c2cccs2)C(C(=O)NCC2CCCO2)c2ccc(OC)c(OC)c2)c1 (configuration not stated),-17.6%,–
CC(CCN1CCN=C1N(C)C)c1ccccc1 (configuration not stated),-8.95%,–
COc1cccc(NC(=O)C/C(C)=N/NC(=O)C2CCCCC2)c1,7.61%,–
CCOC(=O)C1C(c2ccc(O)cc2)NC(=O)NC1(O)C(F)(F)F (configuration not stated),-15.2%,–
COc1ccc(-n2ncc3c(SCC(=O)NNC(C)=O)ncnc32)cc1,50.2%,–
Cc1cc(NC(=O)CSc2nc3c(cc2C#N)CCCCC3)no1,42.4%,–
COc1ccc(C(=O)CC(=O)C(=O)Nc2cc([N+](=O)[O-])ccc2OC)cc1,-19.7% [at 0.00184 µM],–
O=C(CN1C(=O)NC2(CCCCC2)C1=O)N1CCN(C(=O)c2cccs2)CC1,3.33%,–
S=C(Nc1cccc(Br)c1)N1CCn2cccc2C1c1cccnc1 (configuration not stated),–,11.7 µM (active)
Cc1ccc(C)c(N2CCN(C(=O)Cn3ncn4cccc4c3=O)CC2)c1,31.9%,–
Cc1[nH]c(C)c(S(=O)(=O)N2CCC(C)CC2)c1C(=O)N1CCCC1,5.99%,–
COc1ccc(Oc2cn[nH]c2-c2ccc(OC)cc2O)cc1,–,6.57 µM (active)
CC1CCCCC1NC(=O)c1cc(=O)[nH]c2ccccc12 (configuration not stated),34.6%,–
CCCCCCC(O)(CCN1CCCCC1)c1ccccc1 (configuration not stated),11.4% [at 0.00184 µM],–
COc1cccc(N(C(=O)c2ccn[nH]2)C2(C(=O)Nc3c(C)cccc3C)CCCCC2)c1,–,9.28 µM (active)
CCN(CC(=O)Nc1ccc(S(=O)(=O)N2CCCC2)cc1)CC(=O)Nc1cccc(OC)c1,-15.8%,–
O=c1[nH]c(N2CCN(Cc3ccc4c(c3)OCO4)CC2)nc2c1CCCC2,11.4% [at 5.75 µM],–
COc1ccc(C(=O)/C=C/c2ccc(OC3CSC3)cc2)cc1,-13%,–
CCC1=NN2C(=N)/C(=C/c3cc(C)n(-c4ccccc4)c3C)C(=O)N=C2S1,-0.786%,–
COc1ccccc1CNC(=O)CN1CCC(n2cnc3cc(F)ccc32)CC1,–,10.4 µM (active)
COc1ccc(-n2ncc3c2CC(C)(C)CC3NC(=O)CCc2c(C)nn(C)c2C)cc1 (configuration not stated),-1.16%,–
Cc1ccc(NC(=S)NC2CCCC2)cc1,43.2%,–
O=C1[C@H]2[C@@H](c3ccc(Cl)cc3)N3C(=O)N(c4cccc(F)c4)C(=O)[C@@]3(Cc3ccccc3)[C@H]2C(=O)N1C1CCCCC1,–,9.28 µM (active)
Cc1cccc(NC(=O)C2CCCN(C(=O)Nc3ccc(F)cc3)C2)c1C (configuration not stated),0.936%,–
Clc1cccc(Cl)c1OCCOCCNCc1ccccc1,17.4%,–

SMILES,"activity change, negative = inhibition",Potency
CC1CCc2[nH]c3ccc(C(=O)N(C)CC(=O)Nc4cccc(F)c4)cc3c2C1 (configuration not stated),-27.2%,–
N#CCN(C(=O)COC(=O)C1CC2CCCC(C1)C2=O)c1ccccc1 (configuration not stated),-0.813%,–
Cc1cc(C)cc(NC(=O)COc2coc(CN3CCN(c4ccccc4)CC3)cc2=O)c1,–,13.1 µM (active)
CN(C)S(=O)(=O)c1ccc(N2CCCC2)c(C(=O)Nc2cccc(F)c2)c1,-17%,–
Cc1c(C)n2c(SCC(=O)N3CCCC3)nnc2[nH]c1=O,-28.1%,–
Cc1ccc(CC(=O)Nc2ccc(S(=O)(=O)N3CCOCC3)cc2)cc1C,–,9.28 µM (active)
Cn1c(=O)c2c(nc(NCCNC(=O)c3ccco3)n2Cc2ccccc2F)n(C)c1=O,-25.8%,–
CCOC(=O)N1CCN(C(=O)CSc2nc(=O)n3cccc(C)c3n2)CC1,-0.362%,–
CC(=O)Nc1ccc(NC(=O)CSC2=NS(=O)(=O)c3ccccc3N2)cc1,1.84%,–
C=CCn1c(=NC(=O)c2cccs2)sc2cc(NC(C)=O)ccc21,105%,–
CCCS(=O)(=O)N1CCN=C1SCc1cccc(F)c1,-6.09%,–
O=C(NNC(=O)c1csc(-c2cccnc2)n1)Nc1ccc(Cl)cc1,–,8.28 µM (active)
Cc1ccccc1NC(=O)C1CCCN(C(=O)NCc2ccccc2)C1 (configuration not stated),14.4%,–
CCOc1ccc2c(c1)c(=O)c(S(=O)(=O)c1ccc(C)cc1)cn2CC,3.55%,–
CC(=O)N1CCN(CC(=O)Nc2ccc(C)c(F)c2)CC1,-12.4% [at 0.00184 µM],–
Cc1ccc(C)c(S(=O)(=O)N2CCN(C(=O)Nc3ccccc3)CC2)c1,-25.1%,–
CS(=O)(=O)c1ccc(Cl)c(NC(=O)COC(=O)c2ncc(Cl)c(Cl)c2Cl)c1,-4.26%,–
O=C1CN(C(=O)c2cc(F)cc(F)c2)c2ccccc2N1,7.56%,–
COc1ccc(CCNC(=S)N2CCN(S(=O)(=O)c3ccc(F)cc3)CC2)cc1,–,2.62 µM (active)
NS(=O)(=O)c1cccc(NC(=O)CC23CC4CC(CC(Br)(C4)C2)C3)c1,25.6%,–
CCOC(=O)C1=C(CC)Nc2ccccc2N=C1N,10.7%,–
CCc1cccc(NC(=O)CCC(=O)O)c1,2.01%,–
Cc1ccc2c(C)c(C(=O)N(C)Cc3ccncn3)oc2c1C,-0.404%,–
O=C(c1ccco1)N1CCN(C(=S)Nc2cc(F)cc(F)c2)CC1,0.0313%,–
Cn1nccc1/C=N\NC(=O)c1ccc(Cl)cc1,15%,–
COCc1c(C(=O)N/N=C\c2cccnc2)nnn1-c1nonc1N,6.99%,–

SMILES,"activity change, negative = inhibition",Potency
O=C(/C=C/c1ccccc1)c1ccccc1O,28.4%,–
CC(=O)N1CCN(C(=O)c2cc(-c3ccc(C)o3)nc3ccccc23)CC1,14.6%,–
CC(Sc1nn(-c2ccc(Cl)cc2)c(=S)s1)C(=O)NCC1CCCO1 (configuration not stated),18.6%,–
Cc1c(C(=O)N2CCN(c3ccc(F)cc3)CC2)oc2c1C(=O)CCC2,15.9%,–
COc1ccc(-c2csc(NC(=O)COC(=O)Cc3ccc(Cl)cc3Cl)n2)cc1,184%,–
O=C(CNCc1cccs1)Nc1cc(S(=O)(=O)N2CCCC2)ccc1Cl,-41.9%,–
O=C(CSc1nc(Nc2ccccc2)nc(N2CCOCC2)n1)Nc1cc(Cl)ccc1O,–,1.17 µM (active)
Cc1ccc(C(=O)NCC(=O)NCc2cc(=O)n(C)c(=O)n2C)cc1,20.1%,–
Cc1ccc(Nc2ncnc3c2cnn3C)c(C)c1,4.24%,–
OCCNc1nc2ccccc2n1-c1ncnc2sc3c(c12)CCC3,–,6.57 µM (active)
CCOC(=O)c1ccc2[nH]c3c(c2c1)CCCC3NC=O (configuration not stated),3.34%,–
Cc1ccc(Cn2c(=N)c(S(=O)(=O)c3ccc(C)cc3)cc3c(=O)n4ccccc4nc32)cc1,-12.6%,–
Cc1ccc(S(=O)(=O)NCCC(=O)Nc2cccc(S(N)(=O)=O)c2)cc1C,-0.472%,–
Cc1nc(CN(C)C(=O)CC2C(=O)NCCN2Cc2ccc(F)cc2)cs1 (configuration not stated),6.05%,–
COc1ccc(OCCNC(=O)c2cc(C3CC3)nc3c2cnn3C(C)C)cc1,–,13.1 µM (active)
COc1cccc(N2C(=O)CC(N3CCc4ccccc4C3)C2=O)c1 (configuration not stated),2.48%,–
CC(C)(C)c1ccc(C(CC(=O)O)NS(=O)(=O)Cc2ccccc2)cc1 (configuration not stated),20.6%,–
O=C(COc1ccc2c3c(c(=O)oc2c1)CCCC3)NCC(O)c1ccccc1 (configuration not stated),0.369%,–
CCCCn1c(N)c(N(Cc2ccccc2OC)C(=O)COc2cc(C)ccc2Cl)c(=O)[nH]c1=O,-29.8%,–
CC(C)[C@H](NC(=O)N1CCn2c1nc1ccccc12)C(=O)NC1CC1,-2.75%,–
O=c1c2ccccc2nc(CSc2nnnn2-c2ccccc2)n1-c1ccccc1,21.2%,–
O=C(Nc1ccccc1C(=O)NCC1CCCO1)c1ccccc1F (configuration not stated),-13.4%,–
COc1ccc(C(C)NC(=O)C2CCCC2)cc1 (configuration not stated),3.5%,–
CC(=O)N1CCCc2cc(S(=O)(=O)N3CCCC(C(=O)NCc4ccc(Cl)cc4)C3)ccc21 (configuration not stated),-25.6%,–
